PrPC surface inh – reduces human prion protein on the cell surface; P04156; cell surface PrPC, TR-FRET read-out; inhibition, % at 13.8 µM; hit rate 0.43% among 370,000; AID 720596; in the data active = inhibition above about 24%; also: 0% = median of the test wells and 100% = reference compound wells
TcdB GH inh – inhibitors of Clostridioides difficile toxin B glycohydrolase; P18177; hit rate 0.24% among 350,000; AID 652162; inhibition, % at 9.99 µM; TcdB glycohydrolase enzymatic assay, plate reader; in the data active = inhibition above about 10%
GDH-TPI counter – inhibits GDH-TPI coupling enzymes, artifact for Mtb FBA screen | GDH-TPI coupled enzyme counterscreen, NADH absorbance | inhibition, % at 4.8 µM | hit rate 1.2% among 360,000 | AID 588335; in the data active = inhibition above about 30%;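 also: 0% = DMSO wells and 100% = wells lacking the enzyme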
Y pestis TopoI – Y. pestis Topo-I inhibition via cleavage products | Y. pestis Topo-I cleavage product accumulation, plate reader | hit rate 0.064% among 360,000 | AID 504884 | activity, % at 10 µM; in the data active = activity above about 50%, passing the limit was not always enough
FBA Mtb inh – inhibits M. tuberculosis FBA enzyme; P9WQA3; purified M. tuberculosis FBA, fluorescence read-out; inhibition, % at 1 µM; hit rate 2.3% among 360,000; AID 588726; in the data active = inhibition above about 27%;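 also: 0% = vehicle and 100% = reference inhibitor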
Numbers without * were called inactive; . = not tested or not shown; + = active, no number; ! = not confirmed by another sample. In the library only some 3.2% were active in any assay of this set; here they are far more common.

SMILES	PrPC surface inh	TcdB GH inh	GDH-TPI counter	Y pestis TopoI	FBA Mtb inh
O=C(NCc1nnc2c(C(F)(F)F)cc(Cl)cn12)c1cccnc1	4	12*	-7	-1	-3
O=C([C@H]1[C@H](CO)[C@H]2Cn3c(ccc(C4=CCCC4)c3=O)[C@H]2N1CC1CC1)N1CCCCC1	.	1	.	.	.
CCCCOC(=O)Nc1nnc(CCc2ccccc2)s1	-7	.	-1	22	6
c1ccc(-c2oc3ncnc(NCCCn4ccnc4)c3c2-c2ccccc2)cc1	.	1	6	1	51*
Cc1ccc(CNCCCn2cnc(C(=O)Nc3ccc(C)c(C)c3)n2)o1	-8	14*	0	8	-2
CCN(CC)c1ccc(C=C2C(=O)OC(C)(C(C)(C)C)OC2=O)cc1 (stereo unspecified)	10	0	36*	17	-1
Cc1c(NC(=S)N/N=C/c2cc([N+](=O)[O-])ccc2O)c(=O)n(-c2ccccc2)n1C	-6	-8	49*	-17	-11
Cc1ccc(C(=O)N/N=C/c2ccc(N3CCOCC3)cc2)c(C)c1	-5	1	34*	-3	1
COc1ccc(-c2csc(NC(=O)c3ccccc3F)c2C(=O)O)cc1	12	11*	16	11	5
COc1ccc(/C=N/Nc2ncnc3sc(C)c(C)c23)cc1	6	.	25	2	-3
Cc1ccc(S(=O)(=O)c2ncccc2N)cc1	2	0	5	2	12
Cc1ccc(C)c(S(=O)(=O)Nc2ccccc2C(=O)Nc2cc(C)on2)c1	12	.	15	4	135*
CC(C)C#Cc1ccc2c(c1)O[C@@H](CN(C)Cc1cncnc1)[C@@H](C)CN([C@H](C)CO)S2(=O)=O	.	-1	.	.	.
O=C(c1cccn2c(=O)c3cc(Cl)ccc3nc12)N1CCN(Cc2ccc3c(c2)OCO3)CC1	-23	.	6	33	13
COCCNC(=O)C1(C)Cc2c(-c3ccc(NC(C)=O)cc3)ccnc2O1 (stereo unspecified)	5	1	4	7	12
C=CCNC(=O)c1cn(CC)c2cc(N3CCN(C(=O)c4ccco4)CC3)c(F)cc2c1=O	-2	0	20	18	97*
CN(C)CCCNC(=O)C[C@@H]1C=C[C@H](NC(=O)c2ccccc2F)[C@@H](CO)O1	.	-2	.	.	.
Cc1ccc2nc3c(c(C(=O)O)c2c1)CCC3	2	0	7	6	0
CCn1c(NCCCO)nc2c(c1=O)C(C)(CC)Cc1ccccc1-2 (stereo unspecified)	17	-1	19	21	155*
C[C@H](CO)N1C[C@H](C)[C@H](CN(C)Cc2ccccc2)Oc2c(NS(=O)(=O)c3ccc(F)cc3)cccc2C1=O	.	-2	.	.	.
C[C@H](CO)N1C[C@H](C)[C@H](CN(C)Cc2ccc(Oc3ccccc3)cc2)Oc2ccc(NS(C)(=O)=O)cc2C1=O	.	-1	.	.	.
Cc1cc(/C=C(\C#N)C(=O)N2CCCCC2)cc(C)c1O	1	12*	16	9	-5
COCC(=O)Nc1ccc2c(c1)OC[C@H](C)N(CCc1ccccc1)C[C@@H](C)[C@H](OC)CN(C)C2=O	.	1	.	.	.
Cn1cnnc1SCC(=O)NC1CCCCC1	-3	15*	4	-11	-6
CC(=O)N(C)C[C@@H]1Oc2cc(C#CCC3CCCC3)ccc2S(=O)(=O)N([C@@H](C)CO)C[C@H]1C	.	1	.	.	.
SMILES	PrPC surface inh	TcdB GH inh	GDH-TPI counter	Y pestis TopoI	FBA Mtb inh
CN1CCN(C(=O)C[C@H]2CC[C@@H]3[C@H](COC[C@@H](O)CN3CC3CCOCC3)O2)CC1	.	-1	.	.	.
NC(=O)C1CCN(C(=O)COc2ccc3ccccc3c2)CC1	0	.	5	-3	0
C[C@@H]1CCCCO[C@H](CN(C)S(=O)(=O)c2ccccc2)[C@H](C)CN([C@@H](C)CO)C(=O)c2cc(NS(C)(=O)=O)ccc2O1	.	1	.	.	.
Cc1ccc(-c2cc(C(=O)NCc3ccco3)c3ccccc3n2)s1	-7	.	24	5	113*
CC(C)NC(=O)N(C)C[C@H]1Oc2ncc(C#CCC3CCCC3)cc2C(=O)N([C@@H](C)CO)C[C@H]1C	.	0	.	.	.
Cc1ccc(/C=N/NC(=O)c2nnn(-c3nonc3N)c2CN(C)c2ccccc2)s1	-4	1	34*	0	-1
Cc1cc(C(F)(F)F)c(C#N)c(=O)[nH]1	-4	.	15	-3	137*
O=C(COC(=O)/C=C/c1ccccc1)Nc1cccnc1Cl	-3	-2	-4	9	-3
C[C@H](O)C#Cc1cnc2c(c1)C(=O)N([C@@H](C)CO)C[C@@H](C)[C@@H](CN(C)Cc1ccc(-c3ccccc3)cc1)O2	.	0	.	.	.
CC(C)C(=O)Nc1ccc(-c2nc3ncccc3o2)cc1	-2	1	41*	1	+
CCN1c2ccccc2-c2nc3ccccc3n2C1c1ccncc1 (stereo unspecified)	5	.	12	15	14
Cc1ccnc(NC(=O)CCCOc2cc(=O)n(C)c3ccccc23)c1	39*	1	4	8	-2
O=C1Cc2cccc3cccc1c23	-8	.	10	6	25
CCc1cc(=O)oc2c3c(cc(OCC(=O)NCCCn4ccnc4)c12)OC(C)(C)CC3	-6	-2	5	4	164*
N#C[C@H]1[C@@H](c2ccc(C3=CCCC3)cc2)[C@H](CO)N1C(=O)C1CCC1	.	0	.	.	.
Cc1ccc(-c2nnc(Nc3ccc(CC(N)=O)cc3)c3ccccc23)cc1S(=O)(=O)NCC1CCCO1 (stereo unspecified)	-18	2	32*	7	4
Cc1cc(C(=O)N/N=C/c2ccc[nH]2)no1	-8	.	31*	5	-3
CC(C)(Cl)C1Cc2cc3ccc(=O)oc3cc2O1 (stereo unspecified)	6	2	26	5	167*
C/C(=N\NC(=O)c1c[nH]c2ccccc12)c1ccc(C)o1	2	.	33*	-3	-2
COc1ccc(N2CCN(c3ncnc4c3[nH]c3ccccc34)CC2)cc1	12	.	3	0	0
N#Cc1nc(-c2ccccc2F)oc1N1CCN(C(=O)c2ccco2)CC1	0	1	12	13	115*
O=C(Nc1ccc(F)cc1)N1CC(=O)N2[C@H](CO)[C@@H](c3ccc(C4=CCCC4)cc3)[C@H]2C1	.	-1	.	.	.
COc1cc(/C=N/NC(=O)c2cccc(S(=O)(=O)N3CCOCC3)c2)cc(OC)c1O	4	-25	1	-3	-2
Nc1ccc(-c2nc3ccccc3o2)cc1	10	0	14	3	150*
C[C@@H]1CN([C@H](C)CO)C(=O)c2cc(NS(=O)(=O)c3ccc(F)cc3)ccc2O[C@H]1CN(C)S(=O)(=O)c1cccs1	.	0	.	.	.
COc1ccc(C2C=C(c3ccc(C)cc3)Nc3ncnn32)cc1 (stereo unspecified)	4	.	4	11	+

Source: PubChem (several laboratories)
